From the supplement of paper PMC6555819

Experiments:
Test in all cases: PBM binding z-score (relative to random genomic background probes); higher = stronger binding; sequences stand for … in GC…GCGATTGACAGCGTAGAATGAAGG
[1] = tested on: PPARg:RXRa DBDmut IVT, anti-RXR (DBD mutation: RXRa K156A/R161A, NR concentration 270 nM, RXRa partner concentration 90 nM)
Method in brief: (§1)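 Scanned fluorescence from custom Agilent 4×180K protein-binding microarrays was regression-normalized. Binding z-scores use random background probes as reference. Ligand-free nuclear receptor dimers were incubated on the arrays for 1 h and detected with antibodies against each partner (one per run).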

[2] = tested on: PPARg:RXRa IVT, anti-PPARg (NR concentration 270 nM, RXRa partner concentration 90 nM)
Method in brief: as §1

[3] = tested on: PPARg DBDmut:RXRa IVT, anti-PPARg (DBD mutation: PPARg1 K132A/R137A, NR concentration 270 nM, RXRa partner concentration 90 nM)
Method in brief: as §1

[4] = tested on: PPARg DBDmut IVT, anti-PPARg (DBD mutation: PPARg1 K132A/R137A, NR concentration 270 nM)
Method in brief: as §1

[5] = tested on: PPARg homodimer (NR concentration 180 nM)
Method in brief: as §1

[6] = tested on: PXR:RXRa (NR concentration 270 nM, RXRa partner concentration 90 nM)
Method in brief: as §1

[7] = tested on: PXR homodimer (NR concentration 270 nM)
Method in brief: as §1

[8] = tested on: RARa:RXR (NR concentration 270 nM, RXRa partner concentration 90 nM)
Method in brief: as §1

[9] = tested on: RARa homodimer (NR concentration 270 nM)
Method in brief: as §1

[10] = tested on: RARb:RXRa (NR concentration 270 nM, RXRa partner concentration 90 nM)
Method in brief: as §1

[11] = tested on: RARb homodimer (NR concentration 270 nM)
Method in brief: as §1

[12] = tested on: RARg:RXRa (NR concentration 270 nM, RXRa partner concentration 90 nM)
Method in brief: as §1

[13] = tested on: RARg homodimer (NR concentration 270 nM)
Method in brief: as §1

[14] = tested on: RXRa DBDmut IVT, anti-RXR (DBD mutation: RXRa K156A/R161A, NR concentration 90 nM)
Method in brief: as §1

[15] = tested on: RXRa homodimer (NR concentration 180 nM)
Method in brief: as §1

[16] = tested on: THRa:RXRa (NR concentration 90 nM, RXRa partner concentration 90 nM)
Method in brief: as §1

[17] = tested on: THRa homodimer (NR concentration 90 nM)
Method in brief: as §1

[18] = tested on: VDR:RXRa (NR concentration 270 nM, RXRa partner concentration 90 nM)
Method in brief: as §1

[19] = tested on: VDR homodimer (NR concentration 270 nM)
Method in brief: as §1

Sequence	PBM binding z-score [1]	PBM binding z-score [2]	PBM binding z-score [3]	PBM binding z-score [4]	PBM binding z-score [5]	PBM binding z-score [6]	PBM binding z-score [7]	PBM binding z-score [8]	PBM binding z-score [9]	PBM binding z-score [10]	PBM binding z-score [11]	PBM binding z-score [12]	PBM binding z-score [13]	PBM binding z-score [14]	PBM binding z-score [15]	PBM binding z-score [16]	PBM binding z-score [17]	PBM binding z-score [18]	PBM binding z-score [19]
ACTAGCAGGCCAAGTTTGGGTCACTCCAACAAAG	0.7	1.34	-0.265	-0.469	0.235	0.603	-0.498	1.4	-0.0686	1.74	2.33	2.23	1.55	0.0144	0.704	2.47	1.05	0.642	0.157
AGAACGAGGCCACGCTGAGTTGATAGCAGAGTAG	3.08	2.31	0.24	0.0825	-0.457	-0.0371	-0.451	-0.283	-0.379	1.17	0.176	0.764	1.22	0.267	0.15	1.02	-0.00748	0.045	0.389
GCTCGGAGGACAAGGGCAGAGCTTTGTCCGTAGA	-0.664	-0.527	-1.1	-1.88	-0.96	-0.518	-0.927	-0.516	-1.17	1.4	0.567	-0.153	0.628	-0.927	-0.428	0.387	-0.399	-0.692	-0.558
TAGCCTGGGTCATTCAGGGGCCAGTATAGAAAGC	0.888	2.36	0.524	-0.652	1.98	2.3	-0.415	3.78	-0.568	3.35	2.55	6.03	3.76	1.25	3.24	3.34	-0.502	2.82	0.911
CAAACTAGGTCACCGGAAGGTCCAAGTCCGCATG	8.74	8.78	2.63	2.9	2.36	2.43	-0.0607	3.18	1.11	4.39	3.77	5.27	5.86	1.82	3.81	3.59	2.3	3.1	1.68
GCAAATAGGTAATACAAGGTGAAAGTCCGATTGT	3.46	2.55	0.642	0.68	0.192	0.778	0.202	1.44	0.308	0.635	0.898	0.546	0.597	0.463	0.951	4.22	0.778	0.551	-0.442
ACTATTAGTTGACTGAGGGCAACCGATACGACGC	0.524	0.702	1.12	0.733	0.7	1.06	1.3	0.779	0.713	1.41	1.72	0.837	1.38	1	0.572	1.91	1.06	2.41	1.71
